Compound activity from PubChem BioAssay.
This is a sample that favours compounds with a hit; in the whole collection about 1.6% have one here.
DTT redox prof – compounds producing H2O2 with reducing agent – biochemical, NIH compound library profiling, artefact control for MLSCN library redox annotation, primary screen; hit rate 0.03% among 200,000; DTT-dependent redox cycling H2O2, phenol red/HRP absorbance; 100% = 100 µM peroxide control, 0% = buffer; activation, % at 10 µM; AID 878;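 active means activation of at least 50% relative to the plate's high and low controls in the primary single-dose screen; inactive means activation below 50%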;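 further: compound incubated with DTT at 0.8 mM final as the reducing agent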
Hsp70 act – transcriptional activators of Hsp70 | hit rate 0.04% among 200,000 | HeLa Hsp70 promoter luciferase reporter, luminescence; scaled: vehicle 0, proteasome-inhibitor control 100% | AID 1203 | activation, % at 10 µM;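 active means activation above the mean across all tested compounds plus 3 SD, cutoff set per campaign, cut at about 5.5% in these data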;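 further: 100% = MG132 at 30 µM as the positive control and 0% = DMSO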
p97 inhibitor – human p97 ATPase inhibition. P55072. recombinant p97 ATPase, Kinase-Glo ATP luminescence, 3 h. inhibition, % at 8 µM. hit rate 0.42% among 220,000; in the data active means inhibition above about 15%;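 further: 0% = DMSO vehicle and 100% = wells lacking enzyme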
HSV augment – HSV replication enhancement. HSV replication augmentation in cells, fold increase. maximum fold increase. hit rate 0.005% among 220,000; in the data active means maximum fold increase above about 1.5; inconclusive means no clear call, values can overlap the other calls; tested in PC3 cells
Wee1 degr inh – inhibitors of human Wee1 degradation; P30291; HeLa Luc-Wee1K328M stability, luciferase luminescence; 100% = proteasome inhibitor MG132 effect; reporter increase, % at 5 µM; hit rate 1.2% among 220,000;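 active means activation above the mean of all tested compounds plus 3 SD, set per screening run, cut at about 8.8% in these data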;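 further: cells exposed to compound for 20 h before luminescence read; 0% = DMSO alone and 100% = MG132 at 30 µM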
Target sequence (P30291 whole entry K328M): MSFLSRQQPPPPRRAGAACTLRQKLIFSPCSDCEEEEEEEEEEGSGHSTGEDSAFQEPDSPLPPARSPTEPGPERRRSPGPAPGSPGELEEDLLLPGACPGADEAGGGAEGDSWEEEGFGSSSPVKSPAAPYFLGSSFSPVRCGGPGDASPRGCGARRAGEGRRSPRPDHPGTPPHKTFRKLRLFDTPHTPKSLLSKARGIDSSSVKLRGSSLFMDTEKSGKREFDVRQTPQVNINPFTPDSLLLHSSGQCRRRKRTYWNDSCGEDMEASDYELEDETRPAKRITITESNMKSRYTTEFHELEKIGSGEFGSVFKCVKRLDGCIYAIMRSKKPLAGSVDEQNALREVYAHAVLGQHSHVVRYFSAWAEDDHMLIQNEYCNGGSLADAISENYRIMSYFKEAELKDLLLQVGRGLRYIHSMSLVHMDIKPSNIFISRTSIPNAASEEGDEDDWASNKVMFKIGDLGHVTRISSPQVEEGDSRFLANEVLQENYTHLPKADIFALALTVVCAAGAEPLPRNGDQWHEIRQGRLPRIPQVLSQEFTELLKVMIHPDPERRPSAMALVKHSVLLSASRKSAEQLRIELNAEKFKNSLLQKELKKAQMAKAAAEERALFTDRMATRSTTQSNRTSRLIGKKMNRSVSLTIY
p97 inh conf – confirmation of human p97 ATPase inhibitors. shares compounds with p97 inhibitor. recombinant p97 ATPase, Kinase-Glo ATP luminescence. inhibition, % at 8 µM. hit rate 44% among 760;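 active means percent inhibition of p97 ATPase above a set limit, the primary screen's mean plus 3 SD, cut at about 15% in these data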;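 further: 0% = DMSO wells and 100% = wells lacking p97 protein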
The depositor's hits bear a star; i = inactive; ? = inconclusive; · = no result given.

SMILES	DTT redox prof	Hsp70 act	p97 inhibitor	HSV augment	Wee1 degr inh	p97 inh conf
CC(=Nc1ccc(O)cc1)c1sc2ccccc2c1O	3	0	9	?	3	·
CCOC(=O)CSc1ccc(C(=O)Nc2ccc(Cl)cc2)cn1	0	0	-2	i	1	·
O=S(=O)(Nc1ccc(N2CCOCC2)cc1)c1ccccc1	0	0	4	i	-3	·
O=C1CCCC/C1=C\Nc1ccc(O)cc1	-2	0	21*	i	0	7
CC(C)=CCC1=C(OCC(=O)O)C(=O)c2ccccc2C1=O	·	·	32*	i	8	29*
O=C(Nc1cc(Cl)ccn1)C1(c2ccccc2)CC1(Cl)Cl (configuration not stated)	·	·	17*	i	-2	25*
Cc1ccc([N+](=O)[O-])c(OCCn2cnc3ccccc32)c1	-1	0	0	i	3	·
COc1ccc(CNCC(O)COc2cccc3c2OC(C)(C)C3)cc1 (configuration not stated)	-1	0	-2	i	-4	·
C(=N\Nc1nc2ccccc2[nH]1)/c1cccc2cccnc12	·	·	20*	i	-1	3
N#Cc1nc(-c2ccco2)oc1NCc1ccc(F)cc1	0	0	-1	i	2	·
CCOC(=O)/C(=C\Nc1ccc(OC(F)(F)F)cc1)Sc1ncc(C(F)(F)F)cc1Cl	1	0	-5	i	1	·
COc1cc(OC)c2c(-c3ccccc3)cc(=O)oc2c1C(CC(=O)N1CCN(c2ccccc2)CC1)c1ccc(N(C)C)cc1 (configuration not stated)	·	·	·	i	·	·
Cc1nn(Cc2cccc(F)c2)c(C)c1NC(=O)c1ccc(COc2ccccc2Cl)cc1	0	0	-1	i	0	·
c1ccc(Cn2nnc3c(N4CCCCCC4)ncnc32)cc1	0	0	20*	i	1	1
COc1ccccc1N1C(=O)C2C3CC(c4ccccc4)C(C3)C2C1=O (configuration not stated)	0	0	1	i	-1	·
NC(=O)c1sc2nc(-c3cccnc3)ccc2c1N	·	·	-4	i	-4	·
O=c1cc(-c2ccc(O)c(-c3c(O)cc(O)c4c(=O)cc(-c5ccc(O)cc5)oc34)c2)oc2cc(O)cc(O)c12	0	0	41*	i	4	64*
CCN(CC)S(=O)(=O)c1cccc(C(=O)N/N=C(\C)c2ccc(O)cc2O)c1	-1	0	22*	i	-4	22*
CC(=O)Oc1cc2c3c(c1)/C(=C1/SC(=S)NC1=O)C(=O)N3C(C)(C)C=C2C	·	·	25*	i	0	45*
O=C(CCl)Nc1cc(-c2ccccc2)nn1-c1ccccc1	-2	0	20*	i	0	32*
CC1CC(=O)Nc2ccccc2N1C(=O)Nc1ccc(F)cc1 (configuration not stated)	·	·	-1	i	0	·
Cc1[nH]c2ccccc2c1C(=O)COC(=O)CCS(=O)(=O)c1ccccc1Cl	0	0	27*	i	2	30*
CC1=NN(c2ccc(Cl)cc2)C(=O)C1C(c1cccc(O)c1)c1c(C)[nH]n(-c2ccc(Cl)cc2)c1=O (configuration not stated)	0	0	17*	i	1	8
Clc1ccc(-c2noc(CSc3nnc(Cc4cccs4)n3-c3ccccc3)n2)cc1	-1	0	-19	i	3	·
COc1ccc(N2CCN(C(=O)c3ccc(C)cc3Cl)CC2)cc1	1	0	-2	i	-2	·
SMILES	DTT redox prof	Hsp70 act	p97 inhibitor	HSV augment	Wee1 degr inh	p97 inh conf
COc1cccc(-c2cc(C(F)(F)F)n3ncc(S(=O)(=O)c4ccccc4)c3n2)c1	3	0	1	i	-1	·
O=S(=O)(Nc1nccs1)c1ccc(Br)cc1	0	0	1	i	1	·
COc1ccc(S(=O)(=O)Nc2nccs2)cc1OC	-10	0	17*	i	1	7
O=C1c2ccccc2C(=Nc2ccccc2)C1c1cccc(Br)c1 (configuration not stated)	4	1	0	i	5	·
CC1(C)OC(=O)C(=CNc2ccccn2)C(=O)O1	·	·	15*	i	-2	1
O=C(O)CSc1cc(NS(=O)(=O)c2cccc([N+](=O)[O-])c2)c2ccccc2c1O	·	·	27*	i	-2	40*
Nc1cc(-c2ccncc2)c[nH]c1=O	1	0	23*	i	0	5
CCSc1nc2c(c(=O)[nH]c(=O)n2C)n1C/C=C(/C)Cl	2	0	4	i	-3	·
Oc1ccc2ccccc2c1C=NCc1cn2ccsc2n1	3	0	40*	i	-5	7
CC(Sc1nc2scc(-c3ccccc3)c2c(=O)[nH]1)C(=O)NC(N)=O (configuration not stated)	·	·	15*	i	0	24*
CC(C)=CCN1CCN(Cc2ccc(C)s2)CC1CCO (configuration not stated)	-1	0	6	i	-3	·
CC1CN(C(=O)c2cccc(COc3ccc(Br)cc3)c2)CC(C)O1 (configuration not stated)	0	0	-5	i	7	·
COc1ccc(-c2nnc(SCCC(=O)O)n2C)cc1OC	1	0	2	i	3	·
Cc1cc(N/N=C/c2ccc(O)cc2O)nc(N2CCOCC2)n1	·	·	15*	i	1	17*
O=C1CCN2C=Nc3cccc4ccc1c2c34	-4	0	26*	?	1	9
O=C(CCSc1ccc(Cl)cc1)c1cccs1	-3	0	4	i	-2	·
CCOC(=O)c1c(N)n(CCOC(=O)c2cccs2)c2nc3ccccc3nc12	1	0	21*	·	-3	7
CN(C)S(=O)(=O)c1cccc(NC(=S)N/N=C/c2ccc(O)c(O)c2O)c1	·	·	16*	i	-1	20*
O=C(Nc1ccc(Cl)cn1)C1C(c2ccccc2)C1(Cl)Cl (configuration not stated)	-1	0	17*	i	1	23*
COc1ccc(-c2nc(SC)n(C(=O)c3ccco3)n2)cc1	1	0	2	i	3	·
Cc1cc(=O)c2cc(Cl)ccc2[nH]1	0	0	4	·	2	·
COc1cc2c(cc1OC)C(C)N(C(C)=O)CC2 (configuration not stated)	0	0	-1	i	1	·
CCN(CC)CCOC(=O)c1ccccc1Br	0	0	0	i	-2	·
CC(=O)Nc1ccc(NC(=O)CCc2nc3ccccc3c(=O)[nH]2)cc1	0	0	2	i	-1	·
Nc1ccc(N2CCCCC2)c2nonc12	-1	0	44*	i	0	10
COCC(=O)NC1CCCCCC1	·	·	1	i	9	·
